ELG1 genotoxic: genotoxicity induction in ELG1-luciferase HEK293T cells; hit rate 1.3% among 330,000; HEK293T ELG1-luciferase reporter, luminescence, 16 h; Potency, µM (series often up to 46 µM), usual class: activators; AID 504466; also: nearly all actives have a fitted effect of over 60% in size
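Luminescence read-out: rising ELG1-luciferase signal, reflecting elevated ELG1 protein under genetic stress, flags genotoxic compounds. Cells were treated for 16 hr at 37 °C before ONE-Glo detection.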
FLuc counter: counter-screen for miR-21 project: firefly luciferase inhibitors or activators. AID 588342. hit rate 6.9% among 360,000. purified FLuc, Km substrates, luminescence inhibition. Potency, µM (series often up to 57.5 µM), hits mostly inhibitors; also: nearly all actives have a fitted effect of over 55% in size
Target sequence (P08659 whole entry, looked up): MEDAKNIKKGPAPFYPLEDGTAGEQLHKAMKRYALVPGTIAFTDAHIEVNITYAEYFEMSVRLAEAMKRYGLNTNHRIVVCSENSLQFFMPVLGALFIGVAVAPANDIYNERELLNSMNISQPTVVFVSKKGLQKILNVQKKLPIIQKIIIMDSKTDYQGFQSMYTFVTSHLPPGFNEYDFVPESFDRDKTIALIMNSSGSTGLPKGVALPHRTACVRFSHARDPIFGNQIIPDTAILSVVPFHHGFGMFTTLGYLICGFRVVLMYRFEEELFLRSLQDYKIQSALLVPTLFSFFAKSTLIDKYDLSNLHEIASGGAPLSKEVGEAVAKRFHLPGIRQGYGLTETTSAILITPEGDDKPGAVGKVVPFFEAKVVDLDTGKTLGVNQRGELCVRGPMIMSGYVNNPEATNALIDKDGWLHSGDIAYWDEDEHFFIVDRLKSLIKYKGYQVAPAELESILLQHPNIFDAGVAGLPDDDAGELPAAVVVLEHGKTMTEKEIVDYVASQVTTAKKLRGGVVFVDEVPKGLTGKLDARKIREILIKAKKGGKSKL
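Purified P. pyralis luciferase, 10 nM final, with Km-level 10 uM D-luciferin and 10 uM ATP in 50 mM Tris acetate pH 7.5, 10 mM Mg acetate, 0.01% Tween-20, 0.05% BSA; 6-point qHTS titration about 60 µM downward; luminescence read.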
ELG1 repair inh: blocks ELG1-dependent DNA repair in HEK293T cells. HEK293T ELG1-luciferase reporter, luminescence, 16 h; DNA damage induced by 5-fluorouridine. Potency, µM (titrated, usually from 46.1 µM), actives largely listed as inhibitors. hit rate 2.3% among 330,000; also: nearly all actives have a fitted effect of over 55% in size
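Reporter activity after DNA damage by 5-fluorouridine is monitored. Compound-treated cells incubate 16 hr at 37 °C, then ONE-Glo is added for 30 min before luminescence reading.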
SMN2 splice enh: enhancers of SMN2 splice variant expression | Potency, µM (highest dose often 46.1 µM), most hits filed as activators | hit rate 2.8% among 210,000 | AID 1458 | HEK293 SMN2-luciferase splicing reporter, luminescence, 30-36 h; also: nearly all actives have a fitted effect of over 55% in size
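HEK293 cells carry an SMN2 minigene-luciferase reporter in which exon 7 inclusion puts luciferase in frame. Cells were seeded at 2000 cells/well, attached for 10-12 hours, then exposed to compounds for 30-36 hours at 37C before ONE-Glo luminescence.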
Rab9 prom act: activators of Rab9 promoter; hit rate 2.8% among 320,000; AID 485297; Potency, µM (highest dose often 9.22 µM), most hits filed as activators; Huh7 Rab9 promoter-luciferase reporter, luminescence, 24 h; also: nearly all actives have a fitted effect of over 60% in size
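Steps: seed 1500 Huh7 Rab9-luc cells per well, rest 2 h at 37 °C; add compound in DMSO; incubate 24 h; add luciferase reagent, 10 min ambient; read luminescence.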
NPC1 promoter act: NPC1 promoter activation; Huh7 NPC1 promoter luciferase reporter, 24 h; Potency, µM (series often up to 9.22 µM), hits mostly activators; hit rate 2.4% among 320,000; also: nearly all actives have a fitted effect of over 60% in size
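Cells: Huh7 expressing luciferase under the NPC1 promoter, 1500/well. Seeded 2 h, compound added, incubated 24 h at 37 °C. Luciferase reagent, 10 min ambient, then luminescence.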
Hits are given with their value; – = inactive; ? = inconclusive; · = no result given. The list is not random: actives were taken first. Their share in the collection is about 9.2%. Calls follow the shape of the dose curve; as a rule, active = well fitted curve in the direction sought with a large enough effect; inconclusive = small, poorly fitted or top-dose-only effect, or another doubt; inactive = no such curve, though single readings can be large; an effect the other way counts as inactive or inconclusive.

SMILES | ELG1 genotoxic | FLuc counter | ELG1 repair inh | SMN2 splice enh | Rab9 prom act | NPC1 promoter act
O=C(CCc1nnc(C2(c3ccc(Cl)cc3)CCC2)o1)NC1CC1 | – | – | – | · | – | –
CN(Cc1ccccc1)S(=O)(=O)c1ccc2[nH]cc(C(=O)NCC3CCCO3)c(=O)c2c1 (stereo not given) | ? | 11µM | ? | – | 2.8µM | 3.2µM
Cc1nc(SCC(=O)N2CCOCC2)c2c(C)c(C)sc2n1 | – | – | ? | · | – | –
O=c1c(-c2nc3ccccc3o2)c2oc3ccccc3n2c2ccccc12 | – | ? | 5.2µM | – | – | –
CCc1ccc(NC(=O)CSc2nc3c([nH]c4ccccc43)c(=O)n2C)cc1 | · | – | · | · | · | ·
Cc1cccc(NC(=O)COc2ccc(/C=C\c3[nH]c(=O)[nH]c(=O)c3[N+](=O)[O-])cc2)c1 | – | – | – | – | – | –
NC(=O)C1CCN(c2ncnc3c2cnn3-c2ccccc2)CC1 | · | – | · | · | · | ·
Cc1ccc(C2C=NN(c3ccccc3)C2=O)cc1 (stereo not given) | ? | 12µM | ? | · | ? | –
CCOC(=O)N1CCC(N2C(=O)c3ccccc3C2Nc2ccc3c(c2)OCCO3)CC1 (stereo not given) | ? | 21µM | ? | – | – | –
O=C(CCC1N=C2c3ccccc3N=C(SCc3ccc(F)cc3)N2C1=O)NC1CCCCC1 (stereo not given) | · | – | · | · | · | ·
O=c1c2ccccc2oc2cc(-c3ccc(CN4CCOCC4)cc3)ccc12 | – | 6.75µM | ? | · | ? | 2.24µM
Cc1nc(NC(=O)c2ccccc2)sc1-c1csc(Nc2ccc(Cl)cc2)n1 | – | 8.5µM | ? | – | – | –
N#CCCn1c(=O)c(-c2ccccc2)nc2cnc(OCc3ccccc3)nc21 | · | · | · | – | · | ·
COc1ccc(Cl)cc1NC(=O)Cn1nc(Cc2ccncc2)c2ccccc2c1=O | · | – | · | – | · | ·
CC(C)C(N)C(=O)NC(Cc1c[nH]c2ccccc12)C(=O)O (stereo not given) | · | · | · | – | · | ·
COc1ccc(/C=C/C(=O)c2c(C)cc(C)[nH]c2=O)c2ccccc12 | – | – | ? | · | – | –
O=C(O)/C=C/C(=O)c1ccc2c(c1)CCc1ccccc1-2 | – | 24µM | ? | · | ? | –
CCOc1ccccc1NC(=O)CN1C(=O)CC(c2ccc(C)c(C)c2)=Nc2ccccc21 | · | 26.9µM | · | · | · | ·
COc1ccc(C(=O)NC(=S)Nc2nc(C)cc(C)n2)cc1Br | – | 15µM | – | · | ? | ?
CCN(CC)S(=O)(=O)c1cc(NC(=O)C2Cc3ccccc3C(=O)O2)ccc1C (stereo not given) | – | 17µM | ? | · | ? | ?
COCCCNc1ncnc2c1cnn2-c1ccc(F)cc1 | · | 11µM | · | · | · | ·
O=C(N/N=C/c1cn(Cc2cccc(F)c2)c2ccccc12)c1cc(O)cc(O)c1 | – | 17µM | – | · | – | –
CCOc1ccc(C(=O)O/N=C(\N)c2ccccn2)cc1OCC | ? | 12µM | ? | · | 2.51µM | 1.26µM
Cc1cc(C)cc(C(=O)Nc2ccc3[nH]c(=O)[nH]c3c2)c1 | – | – | – | · | – | –
O=C(NCc1ccc(F)cc1)c1cnc2sccn2c1=O | – | – | – | – | – | –
SMILES | ELG1 genotoxic | FLuc counter | ELG1 repair inh | SMN2 splice enh | Rab9 prom act | NPC1 promoter act
CCc1noc(C)c1C(=O)Nc1nc2ccc(F)cc2s1 | – | 17µM | ? | · | ? | ?
CC1Cc2cc(/C(O)=C3/C(=O)C(=O)N(CCN4CCOCC4)C3c3cccc(O)c3)ccc2O1 (stereo not given) | – | 21µM | ? | – | – | –
Cc1cccc(Cn2c(-c3ccc[nH]c3=O)nc3ccccc32)c1 | – | – | – | · | – | –
COC(=O)c1cc2occc2n1Cc1ccc(F)cc1Cl | · | – | · | – | · | ·
C=CCNc1oc(-c2ccc(OC)cc2)nc1C#N | 14.6µM | 8.49µM | ? | ? | 2.82µM | ?
ClCCl | · | · | · | – | · | ·
COc1ccc(-c2c[n+]3c(n2-c2ccccc2)CCCCC3)cc1 | – | – | ? | – | – | –
Clc1ccc(SCc2cn3ccsc3n2)cc1 | ? | 10.7µM | ? | – | 3.98µM | 2.82µM
CCC(=O)c1ccc(CCCCCC(=O)O)s1 | – | 9.5µM | ? | · | – | –
CC(=O)NC12CC3CC(C1)CC(C(=O)Nc1nc4ccc(S(C)(=O)=O)cc4s1)(C3)C2 | – | – | – | · | – | –
COc1cccc(-c2csc(NC(=O)C3CC3)n2)c1 | 12µM | 11µM | ? | – | ? | ?
CCc1ccc(-c2[nH]nc3nc(-c4ccc(OC)cc4)cc(C(=O)NCCCOC)c23)cc1 | · | – | · | · | · | ·
O=C(Nc1ccccc1)C1CC(=O)N(Cc2ccccc2)C1 (stereo not given) | – | – | – | · | – | –
COC(=O)Nc1sc2c(c1C(N)=O)CCCCCC2 | – | ? | – | – | – | –
COc1ccc(C2(C)NC(=O)N(CC(=O)Nc3ccc(-c4nc5ccc(C)cc5s4)cc3)C2=O)cc1 (stereo not given) | ? | 3.4µM | ? | 7.1µM | 2.2µM | 4µM
COc1ccc(NC(=O)c2cc3ccccc3cc2OC)cc1OC | – | 27µM | – | · | – | –
Cc1nc2cc(NC(=O)N3c4ccccc4CC3C)ccc2o1 (stereo not given) | 3.3µM | 6µM | ? | 11µM | 0.89µM | 0.79µM
CCOC(=O)c1c(-c2ccc(C)o2)csc1NC(=O)CN1CCCCC1 | – | – | – | – | – | –
COc1ccc(-c2csc(NC(=O)c3ccc(S(=O)(=O)N4CCc5ccccc5C4)cc3)n2)cc1 | – | – | ? | – | – | –
CC(=O)N(c1ccccc1)c1nnc(-c2cnc(C)cn2)s1 | 9.2µM | ? | ? | · | 3.16µM | 1.58µM
COc1ccc(NC(=O)c2cccc(OS(=O)(=O)N(C)C)c2)cc1 | – | 6µM | ? | 11µM | 2µM | 1.6µM
CSc1ccc(CCNS(=O)(=O)c2cc(-c3cc(C)no3)ccc2C)cc1 | · | – | · | · | · | ·
COc1cc(OC)cc(-c2nc3cc(C)ccc3o2)c1 | 16µM | 11µM | ? | 7.1µM | – | –
c1ccc(-c2nnc(SCCC3OCCCO3)o2)cc1 | ? | 15µM | ? | 11µM | 2.5µM | 2.5µM
CCCc1c(O)nc(SC2CC(=O)N(c3ccc(OC)cc3)C2=O)[nH]c1=O (stereo not given) | – | – | – | · | – | –
SMILES | ELG1 genotoxic | FLuc counter | ELG1 repair inh | SMN2 splice enh | Rab9 prom act | NPC1 promoter act
O=C(NCCOc1ccccc1Cl)c1ncn[nH]1 | ? | ? | ? | · | ? | –
O=C(NNC(=O)c1cc2ccccc2cc1O)c1cccs1 | ? | 12µM | ? | · | 3.5µM | 3.2µM
Cn1c(-c2ccccc2)c(/C=N/NC(=O)c2ccc(O)cc2)c2ccccc21 | ? | 0.95µM | ? | · | ? | ?
NC(=O)c1ccc(NC(=O)CNC(=O)c2sc3ccccc3c2Cl)cc1 | – | – | – | · | – | –
Cc1ccc(S(=O)(=O)NC(C)(C)CSc2nnc(Nc3ccccc3)s2)cc1 | – | – | 23µM | – | – | –
O=C1/C(=C/c2ccncc2)CCC/C1=C\c1ccncc1 | – | – | ? | – | – | –
COc1cc(/C=N/OCC(=O)NC2CCCCC2C)ccc1OCc1ccc(Cl)cc1 (stereo not given) | 18µM | 6.7µM | ? | ? | 2.8µM | ?
